D2 PAM-1 = D2 dopamine receptor (human) potentiation. P14416. HEK293 T-REx D2, calcium flux, EC20 dopamine potentiation. potentiation, % at 10 µM. 340,000 tested, 0.34% active;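 active = potentiation over 3 SD above the plate norm, cut at about 30% in these data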; note: 0% is about no effect
Target sequence (P14416 whole entry, looked up): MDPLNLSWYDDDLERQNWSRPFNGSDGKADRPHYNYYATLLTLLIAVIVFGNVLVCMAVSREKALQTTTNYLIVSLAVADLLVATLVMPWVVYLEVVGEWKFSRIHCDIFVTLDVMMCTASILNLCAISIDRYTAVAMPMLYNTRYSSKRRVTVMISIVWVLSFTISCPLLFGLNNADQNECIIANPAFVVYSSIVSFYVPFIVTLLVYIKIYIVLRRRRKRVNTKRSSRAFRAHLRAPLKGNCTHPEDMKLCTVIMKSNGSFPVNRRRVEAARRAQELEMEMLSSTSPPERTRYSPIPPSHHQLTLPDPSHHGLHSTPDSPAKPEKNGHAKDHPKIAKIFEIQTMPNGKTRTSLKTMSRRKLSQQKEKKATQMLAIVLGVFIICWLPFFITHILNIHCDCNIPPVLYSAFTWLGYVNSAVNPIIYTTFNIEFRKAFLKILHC
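Tetracycline-induced HEK293 T-REx cells force-coupled to calcium signalling expressed D2; compounds were pin-added after a 10 s baseline, read kinetically 180 s, then an EC20 dopamine challenge followed with a further 180 s calcium read.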
D2 PAM-2 = potentiates the human D2 dopamine receptor allosterically; P14416; DiscoveRx D2 beta-arrestin cells, luminescence, 90 min; 100% = 57 uM dopamine signal; potentiation, % (test concentration not listed); 360,000 tested, 0.23% active; AID 624464; in the data active = potentiation above about 50%; inconclusive = mostly about 30% to 49%
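PathHunter beta-arrestin assay in DiscoveRx D2 cells. Compounds were added with an EC20 of dopamine (50 nM final) for 90 min at 37 deg C. Luminescence was read 1 h after detection reagent, with 57 uM dopamine as the EC100 control.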
D2 ag-1 = agonists of human D2 dopamine receptor (beta-arrestin). P14416. DiscoveRx PathHunter D2 beta-arrestin, luminescence, 90 min; 100% = 57 uM dopamine signal. activation, % (test concentration not listed). 360,000 tested, 0.084% active; in the data active = activation above about 40%; inconclusive = between about 15% and that limit
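DiscoveRx PathHunter D2 beta-arrestin cells (2,100/well) attached overnight, then compound-stimulated 90 min at 37 C in HBSS/10 mM HEPES/0.1% Tween-20 buffer; beta-galactosidase complementation read by luminescence after 1 h at ambient temperature. Dopamine 57 uM final (EC100) as control.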
D2 antagonist = antagonists of human D2 dopamine receptor. inhibition, % at 10 µM. P14416. HEK293 TREx D2 cells, calcium flux, dopamine EC80. 340,000 tested, 2% active; in the data active = inhibition above about 30%; inactive = below that, where a call was filed; note: 0% is about no effect
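Compounds are added to dye-loaded, induced HEK293 T-REx cells coupled to calcium release via D2; after a 3 min kinetic read an EC80 dopamine stimulus is given and fluorescence is recorded for 3 more min.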
D2 ag-2 = D2 dopamine receptor (human) agonism; 340,000 tested, 0.53% active; HEK293 T-REx D2 cells, calcium flux agonist mode; activation, % at 2 µM;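 active = activation over 3 SD above normal in the single-dose calcium agonist read, cut at about 30% in these data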; note: 0% is about no effect
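Agonism is scored from calcium flux in a force-coupled, inducible HEK293 cell line expressing D2, read kinetically for 180 s after compound addition against dopamine controls.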
D3 arrestin ag = D3 receptor agonism confirmed, beta-arrestin readout | Potency, µM (doses to about 76.9 µM), for inactives: at the top dose activation, most hits filed as activators | shares compounds with D2 ag-2 | DiscoveRx D3 beta-arrestin cells, luminescence, 90 min | AID 720506 | 2,300 tested, 4% active;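 note: potency is the fitted concentration of half-maximal effect; 100% = dopamine control response; nearly all actives have a fitted effect of over 70% in size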
D2 ag-3 = counter-screen for D3 agonists: human D2 dopamine receptor agonism; shares compounds with D2 ag-2; DiscoveRx PathHunter D2 beta-arrestin, luminescence, 90 min; response scale: percent relative to full dopamine signal; Potency, µM (doses to about 76.9 µM), for inactives: at the top dose activation, hits mostly activators; 2,300 tested, 5.9% active; AID 720507; note: potency is the fitted concentration of half-maximal effect; % of control where 0% means no effect; nearly all actives have a fitted effect of over 70% in size
Numbers without * were called inactive; ? = inconclusive; / = not tested or not shown. Shown are actives, neighbours in structure and some others; about 2.4% of the full set was active somewhere. Unless noted, calls come from the whole dose curve; as a rule, active = well fitted activation curve with a large enough effect; inconclusive = small, poorly fitted or top-dose-only effect; inactive = flat fitted curve, though single readings scatter.

SMILES	D2 PAM-1	D2 PAM-2	D2 ag-1	D2 antagonist	D2 ag-2	D3 arrestin ag	D2 ag-3
CCOc1ccc(NC(=O)NCCN2CCN(c3ccccc3F)CC2)cc1	-29	-8	?	79*	77*	?	?
CCN(CC)c1ccc(NC(=S)NC(=O)Cc2ccccc2)cc1	-21	0	0	77*	73*	-1%	0%
Cc1ccc(CN2CCCNC2=O)cc1	/	-4	0	/	/	/	/
COc1nc(OC)nc(N2CCC(C(=O)NCC3CCCCC3)CC2)n1	14	-4	0	-5	-1	/	/
Cc1cccc(CSc2nnc3[nH]c(=O)cc(-c4ccccc4)n23)c1	3	/	/	/	1	/	/
CCN1CCN(CC(O)COCc2ccccc2)CC1 (configuration not stated)	2	-7	-2	-5	1	/	/
CCN(CC)C(=O)c1ncn2c1C(=O)N(C)CC2	/	-4	-3	/	/	/	/
COc1ccccc1Oc1ccc(S(=O)(=O)N2CCOCC2)cc1S(=O)(=O)N1CCOCC1	-14	-4	-4	1	44*	1%	-1%
O=C(Nn1cnc2ccccc2c1=O)c1ccc(Br)cc1	-12	-2	0	26	43*	29%	10%
O=c1c2c(nc(NCCO)n1CC1CCCCC1)-c1ccccc1CC21CCCC1	16	-4	-4	8	1	/	/
CCN(CC(=O)Nc1c(F)cccc1F)C(=O)c1nn(C)c(=O)c2ccccc12	2	0	-7	10	0	/	/
O=C(C[n+]1cc(-c2ccccc2)n2c1CCC2)Nc1nc(-c2ccc(F)cc2)cs1	-23	-20	5	76*	76*	24%	?
Cc1ccc(NC(=S)N2CCN(c3ccccn3)CC2)c(C)c1	-10	-1	-2	31*	34*	3%	3%
COc1cccc(CN2CCC(C(=O)N3CCN(Cc4ccc5c(c4)OCO5)CC3)CC2)c1	-1	-21	-4	5	1	/	/
CC(=O)c1ccc(N2CCN(C(=O)C3CCN(S(=O)(=O)c4cn(C)cn4)CC3)CC2)cc1	1	/	/	/	-1	/	/
ClC1(Cl)CC1CSc1nnc(-c2ccncc2)o1 (configuration not stated)	-14	1	-1	0	0	/	/
COc1ccc(S(=O)(=O)NCC(c2ccc3c(c2)OCO3)N2CCN(c3ccccc3)CC2)cc1 (configuration not stated)	-26	28	?	73*	66*	16%	11µM*
CCOC(=O)C1CCN(Cc2ccc(OCc3ccccc3)cc2)CC1	-19	0	11	59*	68*	0%	?
CCc1noc(C)c1C(=O)NNC(=O)c1cc(OC)cc(OC)c1	-8	-1	0	-21	2	-3%	-4%
COC(=O)c1ccccc1NC(=O)CSc1nnc(-c2cccnc2)o1	/	-10	-3	7	-3	/	/
CC(C)n1ncc2c(C(=O)N3CCN(Cc4ccc(Br)s4)CC3)cc(C3CC3)nc21	-23	6	?	70*	64*	24%	?
Cc1c(C(=O)OCC(=O)N2C(C)CCCC2C)oc2ccccc12 (configuration not stated)	-1	-9	-1	-12	30	-9%	13%
OC(CSc1c(Cl)cccc1Cl)CN1CCN(c2ccccc2F)CC1 (configuration not stated)	-25	-11	?	65*	68*	?	?
S=c1nc(-c2ccccc2)n(CCCN2CCOCC2)c2c1CCCC2	-4	-16	-3	-2	0	/	/
CCOC(=O)c1ccc(-c2c(-c3ccc(OC)cc3)oc(=O)c3cc(OC)c(OC)cc23)cc1F	/	3	1	/	/	-3%	-1%
SMILES	D2 PAM-1	D2 PAM-2	D2 ag-1	D2 antagonist	D2 ag-2	D3 arrestin ag	D2 ag-3
Cc1ccc2c(c1)N(C(=O)CCC(=O)N1CCN(c3ccccn3)CC1)CC(C)O2 (configuration not stated)	-18	-3	-4	-12	50*	12%	9%
OCCC1CN(Cc2cccc3nccnc23)CCN1C1CCCC1 (configuration not stated)	-11	-16	1	-10	0	/	/
Cc1ccc(CN2C(=O)C(=O)N(CC(N)=O)C2=O)cc1	-5	-11	-3	-11	1	/	/
O=C(NC(=O)N1CCN(c2cccc(Cl)c2)CC1)c1ccccc1	5	-20	1	3	-2	/	/
O=C(NCCc1ccc(Cl)cc1)c1cc(-c2ccc(Cl)cc2)n[nH]1	-2	/	/	/	1	/	/
COc1ccc(C(C)=O)cc1COC(=O)CSC(C)C(=O)Nc1cc(C)on1 (configuration not stated)	3	4	-3	2	0	/	/
C=CC[C@H]1Cc2c(cccc2[N+](=O)[O-])[C@H](CC=C)N1	/	13	?	59*	36*	?	?
COc1ccc(C2c3ccc4ccccc4c3Oc3ncn(CCCO)c(=N)c32)cc1OC (configuration not stated)	/	-4	-1	/	/	2%	4%
N#CC(C(=O)OCc1ccccc1)c1nc2ccccc2nc1N1CCOCC1 (configuration not stated)	8	-5	-8	24	5	-25%	-7%
O=C1C=C(c2cccc(CO)c2)C[C@@H](c2ccc(Cl)cc2)C1	-2	-3	0	52*	0	-6%	5%
Cc1ccc(/C=N/NC(=O)c2nnn(-c3nonc3N)c2-c2cccs2)cc1	18	-1	-2	32*	25	4%	29%
CC1=NN(C(N)=S)C(=O)C1N=Nc1ccccc1C(=O)O (configuration not stated)	/	-5	-1	/	/	1%	-3%
COc1ccc(-c2cc(C(F)(F)F)nc(SCC(=O)NCC(C)C)n2)cc1OC	2	/	/	/	2	/	/
Cc1cc(OCC(O)CN2CCc3ccccc3C2)cc(C(C)C)c1 (configuration not stated)	14	-38	?	-5	-1	/	/
CS(=O)(=O)N1CCC(C(=O)Nc2cc(C(F)(F)F)ccc2Cl)CC1	-12	-14	-2	-7	0	/	/
CCCc1ccc(OCC(=O)Nc2sc3c(c2C(=O)OC)CCCCC3)cc1	-1	/	/	/	-3	/	/
COc1ccc(-c2c(-c3cc(OC)cc(OC)c3)n(C)c3ccc(-c4ccc5[nH]ccc5c4)cc23)cc1	14	-7	-3	/	/	4%	4%
Cc1nc2sc(C(=O)NCc3ccc(Cl)cc3)c(NC(=O)c3ccccc3)c2c(C)c1C	0	/	/	/	0	/	/
O=C(CCCCCn1c(=S)[nH]c2ccc(N3CCOCC3)cc2c1=O)NCc1ccccc1	-1	0	-8	17	-1	/	/
COc1ccc(NC(=S)N(CCCN2CCC(C)CC2)Cc2cccs2)cc1	/	-18	-1	18	-1	/	/
COc1ccc(NC(=O)C(C)N2CCN(C)CC2)cc1 (configuration not stated)	-29	4	-2	-21	79*	-2%	-2%
CNc1nc(N)c([N+](=O)[O-])c(Nc2cccc(F)c2)n1	9	-8	-1	3	14	-4%	-4%
